Reference: PubChem BioAssay
Unmarked numbers belong to inactive results. The source made the active and inactive calls.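 Rule for the calls: active = mean inhibition over 43.08%, the solvent-only control mean plus 3 SD; inactive = the rest.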

biological target: Nuclear receptor coactivator 3 (Homo sapiens) (UniProt Q9Y6Q9); experiment: SRC3 coactivator transcriptional activity inhibitors, confirmation, cell-based, luminescence, quadruplicate (AID 588792); settings: HEK293 GAL4-SRC3 luciferase reporter, at 3.6 µM, active compounds read high;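 note: 0% = DMSO treated cells and 100% = gossypol at 36 µM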
Sequence (Q9Y6Q9 whole entry, looked up, the tested form may be a part): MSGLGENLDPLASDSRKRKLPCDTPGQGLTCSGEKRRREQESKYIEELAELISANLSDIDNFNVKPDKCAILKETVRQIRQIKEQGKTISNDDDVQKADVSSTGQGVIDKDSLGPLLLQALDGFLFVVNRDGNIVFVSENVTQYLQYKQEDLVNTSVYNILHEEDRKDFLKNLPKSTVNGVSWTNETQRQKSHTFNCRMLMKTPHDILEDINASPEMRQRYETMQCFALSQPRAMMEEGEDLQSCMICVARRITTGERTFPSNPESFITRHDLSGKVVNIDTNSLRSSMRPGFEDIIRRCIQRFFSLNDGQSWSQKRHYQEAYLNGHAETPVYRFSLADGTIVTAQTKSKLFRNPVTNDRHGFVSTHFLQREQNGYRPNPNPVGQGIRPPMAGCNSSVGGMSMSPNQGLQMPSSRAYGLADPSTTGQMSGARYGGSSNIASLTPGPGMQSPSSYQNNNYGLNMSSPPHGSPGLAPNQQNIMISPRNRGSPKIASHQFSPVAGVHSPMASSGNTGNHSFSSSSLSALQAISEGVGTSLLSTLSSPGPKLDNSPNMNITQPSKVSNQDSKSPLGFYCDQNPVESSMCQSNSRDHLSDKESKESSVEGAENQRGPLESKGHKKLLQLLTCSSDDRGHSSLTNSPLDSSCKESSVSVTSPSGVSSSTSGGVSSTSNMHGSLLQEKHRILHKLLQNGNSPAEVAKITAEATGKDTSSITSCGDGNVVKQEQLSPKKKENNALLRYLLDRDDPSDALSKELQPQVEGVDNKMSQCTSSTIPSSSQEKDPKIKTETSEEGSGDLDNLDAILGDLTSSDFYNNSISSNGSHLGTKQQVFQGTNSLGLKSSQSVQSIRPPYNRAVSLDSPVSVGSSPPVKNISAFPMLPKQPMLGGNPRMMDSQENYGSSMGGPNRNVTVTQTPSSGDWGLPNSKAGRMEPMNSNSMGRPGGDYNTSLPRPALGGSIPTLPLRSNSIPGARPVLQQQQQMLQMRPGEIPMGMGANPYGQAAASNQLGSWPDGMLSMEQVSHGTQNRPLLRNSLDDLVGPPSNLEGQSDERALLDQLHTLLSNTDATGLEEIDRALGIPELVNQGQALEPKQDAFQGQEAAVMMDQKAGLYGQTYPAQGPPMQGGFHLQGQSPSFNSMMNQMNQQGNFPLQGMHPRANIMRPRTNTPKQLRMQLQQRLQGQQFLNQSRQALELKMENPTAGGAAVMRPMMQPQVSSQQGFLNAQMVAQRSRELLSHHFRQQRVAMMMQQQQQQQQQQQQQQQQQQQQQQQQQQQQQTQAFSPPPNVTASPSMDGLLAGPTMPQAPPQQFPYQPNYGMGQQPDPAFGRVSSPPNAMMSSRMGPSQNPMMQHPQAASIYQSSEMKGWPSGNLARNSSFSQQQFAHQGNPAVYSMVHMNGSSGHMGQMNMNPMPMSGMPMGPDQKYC

SMILES | inhibition
C[n+]1c2n(c3ccccc31)N=C(c1ccccc1)CS2 | 4.94%
CC(=O)Nc1ccc(S(=O)(=O)c2ccnc3cc(Cl)ccc23)cc1 | 52.9% (active)
CC(C)c1ccc(-c2csc(NC(=O)c3cccs3)c2C(=O)O)cc1 | 8.33%
COc1cc(-c2cc3nc4ccccc4n3c(N)c2C#N)cc(OC)c1OC | 14.5%
CC(C)(C)c1ccc(/C=C2\SC(=O)N(CCNC(=O)c3cccc(S(=O)(=O)N4CCOCC4)c3)C2=O)cc1 | -11.1%
c1ccc2c(-c3cncc4ccccc34)cncc2c1 | 31.4%
COc1cc(OC)c2nc(C)c3c(c2c1)N(c1ccc(O)cc1)CC3 | 5.19%
CCOC(=O)C(=Cc1cc(=O)c(OC)co1)C(=O)OCC | 48.6% (active)
O=C(c1ccncc1)N(Cc1cc2ccccc2[nH]c1=O)C1CCCCC1 | 40.7%
O=C(CCCOc1ccc(Cl)cc1Cl)N/N=C/c1ccccc1O | 26.1%
O=C(N/N=C/c1ccc(O)cc1O)/C(=C/c1ccccc1)CCO | 22.1%
NC(=S)N/N=C1\CCSc2ccc(Cl)cc21 | 39.3%
CCC(=O)Nc1cc2nn(-c3ccc(C)cc3)nc2cc1C | -6%
O=C(COc1ccccc1O)NNc1ccccc1 | 11.6%
O=C(N/N=C/c1ccccc1O)/C(=C/c1ccccc1)CCO | 16.7%
CC(C)n1cc(/C=C/c2cc[n+](C)cc2)c2ccccc21 | 14%
Cc1nn(-c2ccccc2)c(Cl)c1C(=O)N1CCN(c2ncnc3c2cnn3-c2ccccc2)CC1 | 25.8%
OCCNc1c2ccccc2nc2ccccc12 | 4.16%
Cc1nc2ccc(NC(=O)c3ccc(Cl)c(S(=O)(=O)N(C)c4ccccc4)c3)cc2s1 | 19.2%
O=C1C(F)=CC(COC(c2ccccc2)(c2ccccc2)c2ccccc2)OC1n1cc(F)c(=O)[nH]c1=O (stereo not given) | 66% (active)

SMILES | inhibition
Nc1ncnc(NCc2ccc(F)cc2)c1[N+](=O)[O-] | 62.7% (active)
O=C(NC(=O)N1CCN(c2cccc(Cl)c2)CC1)c1ccccc1 | 23.9%
Cc1c(-c2ccccc2)oc2c(C(=O)N3CCN(c4ccc([N+](=O)[O-])cc4)CC3)cccc2c1=O | 54.4% (active)
COc1ccc(Nc2nc(N3CCCC3)nc3ccccc23)c(OC)c1 | 16.8%
O=C(Nc1nc(-c2ccc(S(=O)(=O)N3CCCC3)cc2)cs1)C1COc2ccccc2O1 (stereo not given) | 7.31%
COC(=O)c1cc2c(n1S(=O)(=O)c1ccc(C)cc1)C(=O)C(=O)c1[nH]cc(C(=O)OCc3ccccc3)c1-2 | 96.9% (active)
NNC(=O)C(=O)Nc1ccc(O)cc1 | 2.12%
CCN(CC)S(=O)(=O)c1ccc(/C=C/C(=O)Nc2ccc(F)c(F)c2F)cc1 | -25.9%
O=C(CCSc1nc2ccccc2s1)N/N=C/c1c(O)ccc2ccccc12 | 20.2%
CCCOc1ccc(/C=N/Nc2ccccc2[N+](=O)[O-])c(O)c1 | 27.7%
O=C(N/N=C/c1cc(Br)ccc1O)c1ccncc1 | 23.8%
O=C1CC(c2ccc3c(c2)OCO3)Sc2nc3ccccc3n21 (stereo not given) | -6.28%
Cc1cc(=O)[nH]c(Nc2cccc(Br)c2)n1 | 22.7%
CN(CC1CCCO1)S(=O)(=O)c1ccc(C(=O)Nc2nc3cc4c(cc3s2)OCO4)cc1 (stereo not given) | 14.7%
O=C(CSC1=NCCS1)Nc1ccnc2ccccc12 | 28.1%
Cc1ccc(NC(=O)CCC(=O)N/N=C/c2ccc(O)cc2O)cc1 | 7.69%
COc1ccc(C(=O)N/N=C/c2cc(Br)ccc2O)cc1OC | 26.2%
Nc1nc(=O)n(C2OC(CO)C(O)C2O)cc1F (stereo not given) | 13.6%
O=C(Nc1ccc(Cn2cccn2)cc1)c1ccc(COc2cccc(Br)c2)cc1 | 1.93%
Cc1ccc(C2CC(C(F)(F)F)n3nc(C(=O)NCc4c(C)nn(C)c4C)c(Cl)c3N2)cc1 (stereo not given) | 7.71%
